The record followed here is the OligoGym collection.
Further: reference of the scale not given here.

In one test the target is SLC25A25. Description: pooled miR-30 sensor sort-seq; sequence = guide strand. To be noted: shRNA.
In the case of TTCTTTTTGTCCAAACTCTTAA, the sensor-assay potency score (higher = more potent) was -1.04.

TTAAATGACAACTTCTAACGTC returned a sensor-assay potency score (higher = more potent) of 0.538.

Regarding TTCCAGTCGATGGTCATCGTGC, the sensor-assay potency score (higher = more potent) was -0.398.

Sequence TGCATGAGCACCTTGAGCCTGT returned a sensor-assay potency score (higher = more potent) of -0.00686.

With TAGTCTCTCCACTCGTTCCAGT, the sensor-assay potency score (higher = more potent) was -0.705.

On to AAATTCTTCAAAGTCTAGCTGC, for which the sensor-assay potency score (higher = more potent) was 0.318.

On to TTCTCGTAGACCACGTAGCTGA, for which the sensor-assay potency score (higher = more potent) is -0.478.

TAAATGACAACTTCTAACGTCC yielded a sensor-assay potency score (higher = more potent) of 0.0926.

TAGACTGCAAGGTCGATGCCGG came in with a sensor-assay potency score (higher = more potent) of -0.614.

TATCTTGACTCCCAAGTCCCGC: the sensor-assay potency score (higher = more potent) was -1.03.

The target in another test is SLC25A30. The description is as above. To be noted: shRNA.
The sequence TTATAGAGAGCAAAAAACCCTT showed a sensor-assay potency score (higher = more potent) of -0.63.

In turn, TTCAATGAATAGTCGCTTCAAG returned a sensor-assay potency score (higher = more potent) of -0.455.

In turn, TAGAGTTTCATCTTCTGGGCGT showed a sensor-assay potency score (higher = more potent) of 0.316.

TTGCTTTGCGCTTGCATCCGAA yielded a sensor-assay potency score (higher = more potent) of -1.2.

Regarding TTATCGGTAGAGTTTCATCTTC, the sensor-assay potency score (higher = more potent) was -0.374.

In turn, TATCGGTAGAGTTTCATCTTCT registered a sensor-assay potency score (higher = more potent) of 0.16.

TATCATTCCTCCTTGAATGGTG displayed a sensor-assay potency score (higher = more potent) of -0.0231.

Take TGTAGCCAGAACATCTGCCATC: the sensor-assay potency score (higher = more potent) was -1.32.

For the sequence TGTCTGTAACAAGCAATCCAGG, the sensor-assay potency score (higher = more potent) was -1.42.

As to TAAGTGCCTATCTTGATGGTGC, the sensor-assay potency score (higher = more potent) worked out at 0.212.

For the sequence TAAATGTTCATGAAGTTGCCTA, the sensor-assay potency score (higher = more potent) is -0.274.

A further test deals with SLC25A38. Described as above. Particulars: shRNA.
The sequence ATGAGTTTTGATAACATCCGCA showed a sensor-assay potency score (higher = more potent) of 0.0272.

In the case of TAGGACTTCATCTTACTGCAGA, the sensor-assay potency score (higher = more potent) is -0.516.

AAGAGTACAGCCAACATCCCAA gave a sensor-assay potency score (higher = more potent) of -0.0219.

TATGAATTGATGACTCCTCTTT gave a sensor-assay potency score (higher = more potent) of 0.416.

In turn, TAACATAAGCGTTTCCACCGTG had a sensor-assay potency score (higher = more potent) of 0.26.

ATAGGTGACATACAGACCCCTG registered a sensor-assay potency score (higher = more potent) of -0.876.

On to TTGATGACTCCTCTTTTGGAGA, for which the sensor-assay potency score (higher = more potent) is -1.04.

With TTTGATAACATCCGCAGGTTGA, the sensor-assay potency score (higher = more potent) is -0.428.

In turn, TATATTTTTGGTCTGGTTGTAA showed a sensor-assay potency score (higher = more potent) of 0.16.

Take TTGAAAATAAGTGTCACTGCTT: the sensor-assay potency score (higher = more potent) was determined as 0.827.

With TATGAGTTTTGATAACATCCGC, the sensor-assay potency score (higher = more potent) is -0.0581.

In the case of TGAGTTTTGATAACATCCGCAG, the sensor-assay potency score (higher = more potent) is -0.615.

For another test, the target named is SLC25A3. The test is described as above. To be noted: shRNA.
As for TTTTCTTTATTCAACACAGATA, the sensor-assay potency score (higher = more potent) was -1.15.

Regarding TTGTACAGTGCTTCAACAGTAC, the sensor-assay potency score (higher = more potent) was 0.043.

Turning to TAAGTGTAACTGAGAATCCGTT, the sensor-assay potency score (higher = more potent) is -0.605.

Turning to TTAAGTGTAACTGAGAATCCGT, the sensor-assay potency score (higher = more potent) was found to be 0.392.

For TTTAAATCCAAGTCTCTTGAGG, the sensor-assay potency score (higher = more potent) was -0.533.

With TAAATCTGAAACTCTTGCCTTA, the sensor-assay potency score (higher = more potent) was determined as 0.121.

TACAAATGTTACAACCAGCTGC displayed a sensor-assay potency score (higher = more potent) of 0.505.
